Compounds with a hit are over-represented: about 4.7% of the library has one in this group of screens.
D1 antagonist: Antagonist of Human D 1 Dopamine Receptor: qHTS; HEK293 TREx D1 cells, calcium flux, dopamine EC80; hits give low values; AID 504652, 2011; 360,000 compounds, 3.2% hits; activity change, negative = inhibition, % at 10 µM; in the data active = activity change below about -30%; note: % is set by controls: 0 for no effect and ±100 for the full control effect
Target sequence (P21728 whole entry, looked up): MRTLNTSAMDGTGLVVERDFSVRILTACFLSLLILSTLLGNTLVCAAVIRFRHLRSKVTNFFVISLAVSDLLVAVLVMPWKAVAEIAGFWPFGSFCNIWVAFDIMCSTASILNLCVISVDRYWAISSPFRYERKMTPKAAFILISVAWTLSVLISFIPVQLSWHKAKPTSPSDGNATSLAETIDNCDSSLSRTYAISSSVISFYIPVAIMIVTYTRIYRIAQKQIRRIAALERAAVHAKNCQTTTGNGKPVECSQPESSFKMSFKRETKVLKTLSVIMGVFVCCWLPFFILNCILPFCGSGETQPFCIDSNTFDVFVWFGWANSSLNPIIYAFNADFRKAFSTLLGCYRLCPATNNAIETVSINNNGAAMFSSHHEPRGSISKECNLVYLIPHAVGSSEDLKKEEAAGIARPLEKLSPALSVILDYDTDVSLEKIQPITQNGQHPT
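Compound effects on dopamine-evoked calcium signalling were measured in tetracycline-induced HEK293 Trex D1 cells. Dopamine at EC80 followed a 180 s compound pre-read, and fluorescence was tracked kinetically for 180 s more.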
TRHR enhancer: qHTS for Small Molecule Agonists and Allosteric Enhancers of Human TRH Receptor: Primary Screen for Enhancers | TRHR cells, fluo-8 calcium fluorescence, EC20 TRH enhancement | Thyrotropin-releasing hormone receptor (Homo sapiens), P34981 | enhancement, % at 2 µM | 360,000 compounds, 0.66% hits | AID 493056, 2011; in the data active = enhancement above about 30%; note: 0% is about no effect
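Enhancer read-out: after compound pinning and an initial kinetic agonist-mode read, an EC20 of TRH (10 nM final) was injected and fluo-8 calcium signal (Ex 480/Em 530) followed at 1 s/cycle for 100 cycles in TRHR-expressing cells.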
D1 potentiator: Potentiators of Human D1 Dopamine Receptor: qHTS; 360,000 compounds, 0.036% hits; HEK293 TREx D1 cells, calcium flux, dopamine EC20 potentiation; potentiation, % at 10 µM; in the data active = potentiation above about 30%; note: 0% is about no effect
D1 ag: Allosteric Agonists of the Human D1 Dopamine Receptor: qHTS; D(1A) dopamine receptor (Homo sapiens), P21728; 360,000 compounds, 1% hits; HEK293 T-REx D1 cells, calcium flux, agonist mode; activation, % at 2 µM; note: 0% is about no effect
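Tetracycline-induced HEK293 TREx D1 cells, force-coupled to calcium signalling, were dye-loaded with a no-wash calcium kit. Compound was pin-added after a 10 s baseline. Fluorescence was read kinetically at 1 cycle/s for 180 s, with calcium rises flagged as agonism.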
TRHR agonist: qHTS for Small Molecule Agonists and Allosteric Enhancers of Human TRH Receptor: Primary Screen for Agonists; Thyrotropin-releasing hormone receptor (Homo sapiens), P34981; TRHR cells, calcium flux fluo-8, FDSS agonist mode; activation, % at 2 µM; 360,000 compounds, 0.18% hits; AID 493084, 2011; note: 0% is about no effect
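TRHR-expressing cells loaded with fluo-8 calcium dye; 23 nL library compound pin-transferred, kinetic FDSS fluorescence (Ex 480/Em 530) recorded about 180 s for agonist-induced calcium release, before a 10 nM TRH EC20 addition for potentiator mode.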
* hit, by the source's call; . = no result given; ! = repeats disagree. Cut-off read from the data, not from the text of the source, unless noted: active = activation above about 30%; inactive = the rest.

SMILES	D1 antagonist	TRHR enhancer	D1 potentiator	D1 ag	TRHR agonist
O=[N+]([O-])c1ccc(/C=N/Nc2ccc3ccccc3c2)o1	11	-4	-2	40*	6
Cc1ccc(CNC(=O)c2ccc(CSCc3ccc(Cl)cc3)o2)cc1	-13	8	-2	19	2
O=C(CC1N=C2c3ccccc3N=C(SCc3ccccc3F)N2C1=O)NCCc1ccccc1 (stereo unspecified)	19	3	-2	4	0
O=C(Nc1c2c(nc3ccccc13)CCCC2)c1ccccc1F	-37*	4	-4	1	0
CSC1=NCCN1C(=O)Cc1ccc(F)cc1	14	4	.	1	0
CCOC(=O)c1c(C)sc(-c2c(-c3ccc(OC)c(F)c3)[nH]c3c2c(=O)[nH]c(=O)n3C)c1O	6	11	1	21	11
CCOC(=O)C(C)NC(=O)C1CCN(c2ncnc3c2nc2n3CCCCC2)CC1 (stereo unspecified)	5	11	0	-2	-1
CC(C)c1cnc2c(c1SCC(=O)c1ccc(Cl)cc1)c(=O)n(C)c(=O)n2C	15	-2	-1	3	0
Cc1ccc(-c2cc3ccccc3nc2N)cc1	-98*	1	-27	6	3
COc1ccc(N2CC(C(=O)Nc3ccc([N+](=O)[O-])cc3Br)CC2=O)cc1 (stereo unspecified)	-5	0	-6	-1	0
O=C(Cn1ccc2ccccc2c1=O)N1CCN(Cc2ccc3c(c2)OCO3)CC1	-57*	4	-4	-1	0
CCOc1ccc(S(=O)(=O)NCc2cccs2)cc1C(C)C	-12	-1	-1	4	1
CN(C)CCCN1c2ccccc2CCc2ccccc21	-41*	-3	-5	17	1
Cc1cccc(C(=O)NC(=S)Nc2ccccc2C(=O)O)c1	2	-2	10	1	0
CC1CCN(C(=O)C(=O)Nc2sc3c(c2C(=O)O)CC(C)(C)OC3)CC1	-58*	7	7	3	0
CC(Nc1ccccc1CO)C(=O)Nc1cccc(Cl)c1Cl (stereo unspecified)	-61*	23	-5	1	0
Cn1cccc1/C=N/n1c(-c2ccc(Cl)cc2Cl)n[nH]c1=S	3	2	-2	44*	3
Cc1ccccc1-c1nc(SCC(=O)NCC2CCCO2)c2c(=O)n(C)c(=O)n(C)c2n1 (stereo unspecified)	9	6	-1	-1	0
CC(C)c1ccc(C(O)c2nc3ccccc3n2C)cc1 (stereo unspecified)	-36*	3	2	11	-1
COc1cccc(NC(CNS(=O)(=O)c2ccc(Cl)cc2)c2ccccc2)c1 (stereo unspecified)	-34*	7	-3	9	-1
COC(=O)c1sc(N2C(=O)c3oc4ccc(C)cc4c(=O)c3C2c2ccc(OC)cc2)nc1C (stereo unspecified)	16	6	-2	2	1
Cc1c(Cl)cccc1NC(=O)CSc1nc(=O)n(Cc2ccco2)c2c1CCC2	.	8	-1	0	-1
CC1CC(C)CN(CCOc2cccc(Cl)c2Cl)C1 (stereo unspecified)	-35*	-2	-5	6	0
CCC1=Nc2cc(C(=O)NCCN3CCCC3)ccc2Sc2ccccc21	-30*	4	-8	16	1
O=C(COCc1cc(-c2cccs2)on1)N1CCN(c2ccccc2)CC1	13	11	1	-1	0
SMILES	D1 antagonist	TRHR enhancer	D1 potentiator	D1 ag	TRHR agonist
CCC(=O)N1CCc2cc(Br)cc(S(=O)(=O)Nc3ccccc3C(=O)OC)c21	-6	1	1	4	0
COC(=O)Nc1ccc(S(=O)(=O)N2CCCc3ccccc32)cc1	-38*	-3	-2	5	0
CNC(=O)C1CCN(Cc2cc3ccccc3n2Cc2ccccc2C)CC1	25	0	-2	6	0
Cc1cccc(N2CCN(C(=O)c3cccn3-c3nnc(N4CCCCC4)s3)CC2)c1C	-4	0	2	2	-1
CN1N=C(C(=O)Nc2ccc3c(c2)CCC3)CCC1=O	-32*	-1	-3	1	0
COCCNC(=O)CSc1nnc(-c2ccc(OC)c(OC)c2)c(-c2ccc(OC)c(OC)c2)n1	-17	0	-3	-1	0
CCC(=O)NNc1nc2c(F)cc(F)cc2s1	-35*	3	-2	4	0
O=C(Cn1ncc2c([nH]c3ccccc32)c1=O)NCCCN1CCN(c2ccc(F)cc2)CC1	-8	5	-3	1	-1
O=C(CCc1ccccc1)N(Cc1cccnc1)c1nc2c(F)cc(F)cc2s1	.	10	-2	15	0
Cc1cc(OCC(=O)OCC(=O)N2CCc3ccccc32)ccc1Cl	-21	-3	-8	9	0
Cc1ccc(NC(=O)NCCOCCn2c(=O)oc3ccccc32)cc1C	2	3	2	0	-2
CC(C)[C@H](NC(=O)N1CCn2c1nc1ccccc12)C(=O)N[C@H](Cc1ccccc1)C(=O)O	-3	-1	-8	1	0
Cc1cc(N2CCOCC2)nc(NCc2ccccc2)n1	-63*	-1	-6	45*	0
Cc1ccc(NC(=O)C2CCN(S(=O)(=O)c3ccc(Cl)c(C(F)(F)F)c3)CC2)nc1	-39*	-11	-6	1	0
Cc1ccc(-c2ccc(/C=C(\C#N)C(=O)Nc3cc(C)nn3-c3ccccc3)o2)cc1	-25	-2	-8	61*	17
COc1ccc(F)cc1S(=O)(=O)N1CCN(c2ccccn2)CC1	10	-7	1	1	1
OCC1(Cc2cccc(C(F)(F)F)c2)CCN(Cc2cc3ccccc3o2)CC1	8	-3	-1	10	1
COc1ccc(NC(=O)Nc2nc(C)cc(C)n2)c(OC)c1	-34*	-6	-12	1	1
